Several values for one entry are separate records, joined by “and”; a condition that tells them apart may be missing. Equal values may be shown once. Records with an inconclusive call do not appear. Activity calls are given as the source filed them. The call rests on the fitted dose curve; in most records, active means well fitted cell-killing curve with a large enough effect in the repeat runs; inconclusive means weak or mixed curves, or effect the other way; inactive means no such curve, though single readings can be large or run the other way.

Our source for the Potency values is PubChem BioAssay (Tox21).
Potency means the concentration at half of the fitted maximal effect.

The assay can be described thus: qHTS assay for small molecule activators of the heat shock response signaling pathway - cell viability counter screen (AID 743209). Further: nearly all actives have a fitted effect of over 50% in size. The note with it: HSE-bla HeLa viability, CellTiter-Glo luminescence, 5 h; series mostly up to 62.6 µM. The essentials: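 Compounds dissolved in DMSO were added to overnight-plated HSE-bla HeLa cells and left 5 h at 37 C. Cell viability was quantified by luminescence using CellTiter-Glo.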
With `NC(=O)CC[C@@H]1NC(=O)[C@H](Cc2ccccc2)NC(=O)[C@H](Cc2ccc(O)cc2)NC(=O)CCSSC[C@@H](C(=O)N2CCC[C@H]2C(=O)N[C@@H](CCCN=C(N)N)C(=O)NCC(N)=O)NC(=O)[C@H](CC(N)=O)NC1=O`, the Potency entry was “inactive”.
Regarding `C=CC(=O)OCCn1c(=O)n(CCOC(=O)C=C)c(=O)n(CCOC(=O)C=C)c1=O`, the Potency was 13.8 µM (active).
With `CCCCCCCCCCCC(=O)NCCCN(C)C`, the Potency is 49 µM (active).
In the case of `Cc1cc(C2CCCCC2)n(O)c(=O)c1`, the Potency entry was “inactive”.
On to `CCCCCCCC[P+](CCCCCCCC)(CCCCCCCC)CCCCCCCC`, for which the Potency is 5.46 µM (active).
In the case of `CCCC(c1cc(C(C)(C)C)c(O)cc1C)c1cc(C(C)(C)C)c(O)cc1C` it was 12.5 µM (active); in that of `CC/C(=C(\c1ccc(O)cc1)c1ccc(OCCN(C)C)cc1)c1ccccc1`, 27.6 µM (active).
In the case of `Oc1cccc(-c2c3nc(c(-c4cccc(O)c4)c4ccc([nH]4)c(-c4cccc(O)c4)c4nc(c(-c5cccc(O)c5)c5ccc2[nH]5)CC4)C=C3)c1` it was “inactive”; in that of `CC(C)(C)C(=O)OCOC(=O)[C@@H]1N2C(=O)[C@@H](NC(=O)[C@H](N)c3ccccc3)[C@H]2SC1(C)C`, “inactive”.
In the case of `CCCCC(CC)CN=C(N)NC(N)=NCCCCCCN=C(N)NC(N)=NCC(CC)CCCC` (stereo not drawn) it was 23.7 µM (active).
For `Clc1ccc2cc3ccccc3cc2c1`, the Potency entry is “inactive”.
On to `CN(C)c1ccc(C2(c3ccc(N(C)C)cc3)OC(=O)c3cc(N(C)C)ccc32)cc1`, for which the Potency entry was “inactive”.
For `Cc1[nH]cnc1C[C@H]1CCc2c(C)c3ccccc3n2C1=O`, the Potency result was “inactive”.
To `C=CC(=O)OCC(CO)(COCC(COC(=O)C=C)(COC(=O)C=C)COC(=O)C=C)COC(=O)C=C` belongs 2.72 µM (active).
Take `NNc1nc(-c2ccc(N)cc2)cs1`: the Potency result is “inactive”.
Take `CC(C)c1ccc2c(c1)CC[C@H]1[C@](C)(CN)CCC[C@]21C`: the Potency was 19.5 µM (active).
To `[Cl][Bi]([Cl])([c]1ccccc1)([c]1ccccc1)[c]1ccccc1` belongs 48.7 µM (active).
To `CCCCN(CCCC)c1ccc(C(=O)c2ccccc2C(=O)O)c(O)c1` belongs 62.2 µM (active).
Take `O=C(Nc1cccc(Cl)c1)OCC#CCCl`: the Potency is 19.5 µM (active).
In the case of `Oc1cc2ccccc2c2ccccc12` it was 9.77 µM (active).
In the case of `C=CC(=O)OCC(CO)(COC(=O)C=C)COC(=O)C=C` it was 3.9 µM (active) and 2.45 µM (active); in that of `COc1ccc(C(=O)/C(Br)=C\C(=O)O)cc1`, “inactive”.
Consider `CCN(Cc1cccnc1)C(=O)c1cccc(Cl)c1[C@]1(C)C(=O)N(Cc2ccc(OC)cc2OC)c2ccc(Cl)cc21`, for which the Potency entry was “inactive”.
To `CS(=O)(=O)CCNCc1ccc(-c2ccc3ncnc(Nc4ccc(OCc5cccc(F)c5)c(Cl)c4)c3c2)o1` belongs 26.6 µM (active); to `CN(C)C(=O)C1(N2CCCCC2)CCN(CC[C@@]2(c3ccc(Cl)c(Cl)c3)CN(C(=O)c3ccccc3)CCO2)CC1`, 51.3 µM (active).
In the case of `CCCCCCCCCCCCc1ccc(O)cc1` it was 24.5 µM (active).
To `CC(C)(C)C(=O)OCOC(=O)C1N2C(=O)CC2S(=O)(=O)C1(C)C` (stereo not drawn) belongs “inactive”; to `O=S1(=O)CC(Cl)(Cl)C(Cl)(Cl)C1`, 1.95 µM (active).
